Most compounds without a hit are left out; they make up all but 8.7% or so of the library.
JMJD2A Tudor inh = JMJD2A Tudor domain (human) inhibition | O75164 | AlphaScreen JMJD2A-Tudor / H3K4me3 peptide binding | Potency, µM (series often up to 114 µM), hits mostly inhibitors | 390,000 compounds, 4.4% hits; further: nearly all actives have a fitted effect of over 50% in size
G9a inh = inhibitors of human histone lysine methyltransferase G9a. Potency, µM (titrated, usually from 102 µM), hits mostly inhibitors. AID 504332. G9a H3K9 monomethylation, AlphaScreen, 2 h. Q96KQ7. 350,000 compounds, 8.8% hits; further: nearly all actives have a fitted effect of over 75% in size
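Quantitative HTS format: methyltransferase activity on a biotin-tagged H3K9 peptide is measured by AlphaScreen, using a rabbit anti-monomethyl-H3K9 antibody with streptavidin donor and anti-IgG acceptor beads. Final levels are 20 nM enzyme, 500 nM peptide, 20 uM SAM; 2 h RT.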
Sfp inh = Sfp phosphopantetheinyl transferase inhibition; AID 1490; Potency, µM, hits mostly inhibitors; Biochemical Sfp PPTase activity, qHTS; 310,000 compounds, 3.5% hits; Q9F4F7;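 further: the enzyme is Sfp with the accession as filed and its product quenches rhodamine fluorescence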
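Buffer: 50 mM Hepes-Na pH 7.6, 10 mM MgCl2, 0.01% Nonidet P-40, 0.01% BSA. Enzyme 15 nM, pre-exposed to compound 15 min; substrates then added and fluorescence change tracked over 30 min.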
ALOX12 inh = ALOX12 (human) lipoxygenase inhibition; P18054; purified 12hLO, xylenol orange hydroperoxide absorbance; Potency, µM (series often up to 108 µM), usual class: inhibitors; 580,000 compounds, 1.1% hits; AID 1671190
Target sequence (P18054 whole entry, looked up): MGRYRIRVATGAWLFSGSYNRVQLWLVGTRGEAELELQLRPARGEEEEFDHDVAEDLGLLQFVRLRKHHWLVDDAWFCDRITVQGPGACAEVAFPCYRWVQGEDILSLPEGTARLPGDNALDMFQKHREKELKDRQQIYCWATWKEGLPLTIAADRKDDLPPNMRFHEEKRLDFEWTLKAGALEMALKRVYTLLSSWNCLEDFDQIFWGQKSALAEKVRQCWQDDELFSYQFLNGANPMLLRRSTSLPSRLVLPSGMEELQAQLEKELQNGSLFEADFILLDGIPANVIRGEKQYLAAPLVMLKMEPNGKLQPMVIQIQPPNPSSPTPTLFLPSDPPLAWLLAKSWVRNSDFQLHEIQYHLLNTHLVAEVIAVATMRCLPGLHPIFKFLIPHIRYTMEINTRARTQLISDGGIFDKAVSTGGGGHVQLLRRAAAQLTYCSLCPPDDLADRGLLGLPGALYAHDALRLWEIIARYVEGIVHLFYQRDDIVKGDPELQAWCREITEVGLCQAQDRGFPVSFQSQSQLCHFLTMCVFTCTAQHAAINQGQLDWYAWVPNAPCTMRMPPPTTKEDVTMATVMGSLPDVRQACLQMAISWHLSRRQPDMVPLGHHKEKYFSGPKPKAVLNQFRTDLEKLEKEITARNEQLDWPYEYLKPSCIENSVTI
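Purified human 12hLO at 150 nM in 25 mM Hepes, 0.01% Triton X-100, pH 7.0, preincubated 15 min at room temperature with compound. Reaction started with 40 uM arachidonic acid, 30 min at room temperature. Hydroperoxide measured by Fe-xylenol orange, 573/405 nm absorbance ratio.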
BAZ2B inh = BAZ2B (human) inhibition; 360,000 compounds, 4.4% hits; AlphaScreen BAZ2B-H3K14Ac peptide displacement; AID 504333; Potency, µM (doses to about 114 µM), usual class: inhibitors; Q9UIF8; further: nearly all actives have a fitted effect of over 60% in size
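BAZ2B 50 nM plus b-H3(5-23)K14Ac 50 nM, PBS pH 7.4/0.01% Tween-20, 30 min RT; compound added (max 110 uM), 30 min RT; streptavidin donor/Ni-chelate acceptor beads 10 ug/mL final, 20 min dark; AlphaScreen read.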
HP1b binding inh = inhibitors of HP1-beta chromodomain binding to methylated histone tails; Potency, µM (highest dose often 114 µM), usual class: inhibitors; AlphaScreen HP1-beta / biotin-H3K9me3 peptide binding; AID 540317; 390,000 compounds, 0.56% hits; further: nearly all actives have a fitted effect of over 70% in size
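AlphaScreen: HP1-beta (50 nM) preformed 30 min with biotin-H3(1-18)K9me3 peptide (50 nM) in PBS pH 7.4, 0.01% Tween-20. Compound added for 30 min at RT, then streptavidin donor/nickel chelate acceptor beads (10 ug/mL) for 30 min.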
Numbers stand for hits; n = inactive; u = inconclusive; x = no result given; [ ] = remark or other dose. The call rests on the fitted dose curve; in most records, active means well fitted curve in the direction sought with a large enough effect; inconclusive means small, poorly fitted or top-dose-only effect, or another doubt; inactive means no such curve, though single readings can be large; an effect the other way counts as inactive or inconclusive.

SMILES | JMJD2A Tudor inh | G9a inh | Sfp inh | ALOX12 inh | BAZ2B inh | HP1b binding inh
CN1CCN(C(=O)CCN2C(=O)/C(=C/c3cccc(Br)c3)SC2=S)CC1 | n | 25.1µM | n | u | n | n
CC(Cn1cccn1)NC(=O)c1ccc2c(c1)OCO2 (stereo unspecified) | x | x | x | n | x | x
CN(C)c1ccc(NC(=O)c2cn(-c3ccccc3)nc2-c2cccs2)cc1 | 14.1µM | 10µM | n | u | 35.5µM | u
CCn1cc(-c2ccc(OC)cc2)cc1C(=O)O | x | x | x | n | x | x
Cc1ccc(Nc2nc(N)nc(CSc3nnnn3-c3ccccc3)n2)cc1 | 89µM | n[12.7 µM] | n | n | u | n
CCc1c(C(C)S(=O)(=O)c2ccc(C)cc2)[nH]c(=O)n1-c1ccc(OC(F)(F)F)cc1 (stereo unspecified) | n | 10µM | n | u | n | n
COC(=O)c1cc(-c2ccccc2OC)nc2ccccc12 | x | x | x | n | x | x
COc1cc(-c2cc(C(=O)NCc3ccco3)c3ccccc3n2)cc(OC)c1OC | n | 50.1µM | n | u | n | n
COc1c(N)c2ccccc2[nH]c1=O | n | u | 13µM | n | n | n
Cc1ccc(NC(=O)N/C=C/c2ccc(Cl)cc2)cc1 | n[11.4 µM] | n | n | u | n | n
COC(=O)Cc1ccc(NC(=S)NCCSc2ccc(C)cc2)cc1 | n | u | n | 44.7µM | u | n
COc1ccc(CNC(=O)CNC(C)c2ccc(F)cc2)cc1 (stereo unspecified) | 20µM | n | n | n | 56µM | 45µM
CCN(CC)S(=O)(=O)c1nnc(NC(=O)c2ccc(C(C)C)cc2)s1 | n | n | x | n | n | n
COc1cc(NC(=S)Nc2cccc(Cl)c2Cl)c(OC)cc1Cl | n | u | 50µM | n | n | n
S=C(NC1CCCCC1)N1CCn2cccc2C1c1cccnc1 (stereo unspecified) | n | 71µM | n | n | u | n
CC1CCN(C(C)C(=O)Nc2ccc(Cl)cc2C(F)(F)F)CC1 (stereo unspecified) | x | x | x | n | x | x
Cc1c(C)n(-c2ccc(F)c(F)c2)c2ncnc(Cl)c12 | x | x | x | n | x | x
CC(=O)Nc1ccc(C(=O)CSc2nnnn2C)cc1 | n | n | n | n | n | n
Cc1ccc(C(=O)OCc2ccc(C#N)cc2)cc1 | x | x | x | n | x | x
O=C1C(C=NCc2ccccn2)=C(O)c2ccccc21 | n | n | n | n | 89.1µM | n
Cc1ccc(C(=O)O)cc1NC(=S)NC(=O)c1ccc([N+](=O)[O-])c(C)c1 | n | 50µM | u | 20µM | u | n
Cc1oc(-c2ccccc2)nc1C(=O)OCC(=O)N1CCC(C)CC1 | x | x | x | n | x | x
N#C/C(=C/c1cc(Br)ccc1OCc1ccccc1C#N)c1cccc(F)c1 | x | x | x | n | x | x
O=C(NC(=S)NCc1ccccc1)c1ccc(Br)cc1 | n | x | x | n | x | n
CC(C)OC(=O)c1c2c(n3ccccc13)C(=O)c1ccccc1C2=O | u | u | u | n | 32µM | u
SMILES | JMJD2A Tudor inh | G9a inh | Sfp inh | ALOX12 inh | BAZ2B inh | HP1b binding inh
O=C(NCc1ccco1)c1cc(-c2cccs2)nc2ccccc12 | n | n | n | u | n | n
CCCCC(=O)Nc1ccc2nc(N3CCN(C(=O)OCC)CC3)cc(C(=O)O)c2c1 | x | x | x | n | x | x
Cc1nc2ccc(C(=O)OCC(=O)NC3CC3)cc2nc1C | x | x | x | n | x | x
COc1ccc(CNC(=O)CC[C@H]2CNC(=O)[C@@H]3[C@@H](CCN3Cc3cccc(Cl)c3)N2C)cc1 | x | x | x | n | x | x
Cc1ccc2nc(Cl)c(C3CC(c4cccs4)=NN3C(=O)CCCC(=O)O)cc2c1 (stereo unspecified) | u | n | n | u | n | n
O=C(O)CCn1c(CO)nc2ccccc21 | n | n | n | n | 56.2µM | n
Cc1ccc2c(c1)C(c1ccccc1)C(=O)O2 (stereo unspecified) | u | n | 50.1µM | u | n | n
